PubChem BioAssay (Tox21)
Values joined by “and” are separate entries in the source; they are usually repeats but may differ in a detail not shown here. Identical values can stand only once. Inconclusive results are not listed. Active and inactive are the calls of the source. The call rests on the fitted dose curve; in most records, active means well fitted cell-killing curve with a large enough effect in the repeat runs; inconclusive means weak or mixed curves, or effect the other way; inactive means no such curve, though single readings can be large or run the other way.

Experiment: qHTS assay to identify small molecule agonists of the estrogen receptor alpha (ER-alpha) signaling pathway in the presence of an antagonist - cell viability counter screen (AID 1259386); further: nearly all actives have a fitted effect of over 30% in size
Conditions: VM7Luc4E2 viability, CellTiter-Fluor fluorescence, 22 h; series mostly up to 92.4 µM; activity change, negative = cytotoxicity: at the top concentration
Method in brief: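 Steps: 5-day stripped-FBS culture; seed and incubate 24hr; add ICI-182,780 (10.0nM final); pin 15-point compound titration; incubate 22hr at 37C; add CellTiter-Fluor at 21hr; read fluorescence.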
On the % scale 0 is the no-effect control and ±100 the full control effect; potency means the concentration at half of the fitted maximal effect.

SMILES	activity change, negative = cytotoxicity	Potency
C[C@@H](Oc1ccc(Cl)cc1Cl)C(=O)O	5.29% (inactive)	–
CCOC(=O)OC1=C(c2cc(C)ccc2C)C(=O)NC12CCC(OC)CC2 (stereo not drawn)	2.63% (inactive)	–
O=c1ssc(Cl)c1Cl	-5.83% (inactive)	–
Oc1ccccc1Br	2.55% (inactive)	–
C=CC(=O)OCCCCOC(=O)C=C	-2.53% (inactive)	–
N#C/C=C/C#N	-3.7% (inactive)	–
CCOP(=O)(NC(C)C)Oc1ccc(SC)c(C)c1 (stereo not drawn)	-10.9% (inactive)	–
[Cd+2].[Cl-].[Cl-]	–	61.6 µM (active) and 54.5 µM (active)
S=C(SSC(=S)N1CCCCC1)N1CCCCC1	-2.82% [at 42.5 µM] (inactive)	–
CCCCOCN(C(=O)CCl)c1c(CC)cccc1CC	-4.12% (inactive)	–
CC(C)C(=O)Cl	8.39% (inactive)	–
O=C(O)COc1nc(Cl)c(Cl)cc1Cl	0.261% (inactive)	–
O=c1oc2ccccc2c(O)c1Cc1c(O)c2ccccc2oc1=O	0.925% [at 42.5 µM] (inactive)	–
CC(C)(C)c1ccc(CSc2cnn(C(C)(C)C)c(=O)c2Cl)cc1	–	2.43 µM (active)
CCCCCCCCCCCCCCCC[n+]1ccccc1	–	71.7 µM (active) and 61.1 µM (active) and 60.3 µM (active)
c1cc[c]([Sb]([c]2ccccc2)[c]2ccccc2)cc1	-14.5% (inactive)	–
ClC(Cl)=C(c1ccc(Cl)cc1)c1ccc(Cl)cc1	–	inactive
Nc1ccccc1C(=O)Oc1ccc2ccccc2c1	0.287% (inactive)	–
CN(C)c1ccc(N=Nc2ccccc2)cc1	–	48.6 µM (active)
O=C(O)C1C2CCC(O2)C1C(=O)O (stereo not drawn)	5.97% (inactive)	–
O=[N+]([O-])c1ccc2ccc3cccc4ccc1c2c34	–	38.5 µM (active)
CCS(=O)(=O)c1cccnc1S(=O)(=O)NC(=O)Nc1nc(OC)cc(OC)n1	0.562% (inactive)	–
CCCCCCCCCCCCBr	-9.37% (inactive)	–
